Compounds with a hit are over-represented: about 3.5% of the library has one in this group of screens.
TEAD-YAP block – TEAD-YAP interaction inhibition. inhibition, % at 9.12 µM. AID 1259422. 640,000 tested, 1.4% active. HEK-TIYL cells, TEAD-Gal4/YAP UAS-luciferase luminescence; in the data active = inhibition above about 32%;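 note: 0% = median of test compound wells and 100% = reference inhibitor wells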
FBW7 activator – activators of human E3 ligase FBW7. normalized activity (activation), % at 26.1 µM. AID 1259310. AlphaScreen FBW7–phospho-cyclin E peptide binding, activator screen. 650,000 tested, 0.13% active. Q969H0; in the data active = normalized activity above about 1.9%;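 note: purified mutant Fbw7 with reduced substrate affinity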
MITF primary – inhibitors of human MITF | O75030 | AlphaScreen MITF homodimerization, bead proximity signal | inhibition, % at 2.6 µM | 650,000 tested, 0.91% active | AID 1259374; in the data active = inhibition above about 50%;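 note: 0% = vehicle wells with protein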
Target sequence (O75030 whole entry, looked up): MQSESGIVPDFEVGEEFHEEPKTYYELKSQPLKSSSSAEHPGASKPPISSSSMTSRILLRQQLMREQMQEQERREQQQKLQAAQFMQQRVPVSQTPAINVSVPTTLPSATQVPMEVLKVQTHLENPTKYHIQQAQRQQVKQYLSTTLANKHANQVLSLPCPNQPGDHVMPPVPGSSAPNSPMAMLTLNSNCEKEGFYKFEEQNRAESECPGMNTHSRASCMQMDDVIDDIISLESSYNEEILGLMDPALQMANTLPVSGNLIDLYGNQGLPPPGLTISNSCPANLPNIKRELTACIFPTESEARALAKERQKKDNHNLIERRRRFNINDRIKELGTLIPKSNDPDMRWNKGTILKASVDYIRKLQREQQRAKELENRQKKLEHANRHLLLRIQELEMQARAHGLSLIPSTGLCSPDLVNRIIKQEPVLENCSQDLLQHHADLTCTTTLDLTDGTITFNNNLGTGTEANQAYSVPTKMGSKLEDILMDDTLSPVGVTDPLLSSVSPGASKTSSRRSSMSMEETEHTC
GPR151 ag – activators of human GPR151. Q8TDV0. PathHunter beta-arrestin GPR151 cells, luminescence. activation, % at 11.2 µM. 650,000 tested, 1% active. AID 1508602; in the data active = activation above about 4.9%;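 note: 0% = median of compound wells and 100% = cells with positive control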
MITF inh conf – human MITF inhibition, confirmation | shares compounds with MITF primary | AlphaScreen MITF homodimerization, biotin/His-MITF beads | inhibition, % at 2.6 µM | 4,700 tested, 16% active;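 active = inhibition above a cutoff derived from the DMSO control wells, cut at about 28% in these data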;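 note: 0% = MITF dimer wells with DMSO only; inhibitors lower the bead chemiluminescence by keeping MITF from dimerizing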
AlphaScreen DR – counter-screen: compounds optically interfering with AlphaScreen; shares compounds with MITF primary; AlphaScreen optical interference counterscreen, cell-free; IC50, µM; 480 tested, 6% active; AID 1259373; call rule not given here
AS interf ctr – AlphaScreen optical interference, counter-screen; AID 1259376; shares compounds with MITF primary; LysRS AlphaScreen counterscreen, signal interference, triplicate; 4,700 tested, 7.6% active; inhibition, % at 2.6 µM;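 active = inhibition above a cutoff derived from the DMSO control wells, cut at about 30% in these data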
Numbers without * were called inactive; . = no result shown.

SMILES	TEAD-YAP block	FBW7 activator	MITF primary	GPR151 ag	MITF inh conf	AS interf ctr	others
OC(CNCCCn1ccnc1)COc1ccccc1 (stereo not given)	4.4	-0.2	75.1*	-0.3	6.5	17.4
COc1ccccc1/C=C/CN1CCN(CCOCCO)CC1	17.6	0.2	53.6*	1.0	-1.6	-3.8
COc1ccc(CN2CCN(Cc3ccc(OC)c(Br)c3)CC2)c(OC)c1	-8.9	-0.2	63.1*	0.4	1.8	5.3
O=C(NCc1cccnc1)c1ccccc1SCc1ccc(F)cc1	-0.7	-0.1	-8.1	1.9	.	.
Cn1nc(Oc2ccc(-c3ccccc3)cc2)c(=O)n(C)c1=O	-8.8	0.0	79.7*	-1.1	15.7	8.7
O=C(Nc1cccc(F)c1)N[C@H]1C[C@H]2C(=O)N[C@@H](Cc3ccc(Cl)cc3)C(=O)N2C1	5.4	0.2	17.7	0.6	.	.
O=C(O)c1ccc2c(c1)C(=O)N(c1cccc3c(N4C(=O)c5ccc(C(=O)O)cc5C4=O)cccc13)C2=O	-12.9	-0.2	-0.6	-0.6	.	.
C=CCc1cccc(/C=N/NC(=O)CNc2ccc(OCC)cc2)c1O	8.4	0.1	6.5	1.2	.	.
O=C(COC(=O)C1CCC(=O)N1)Nc1ccccc1Br (stereo not given)	-0.7	0.4	52.8*	0.6	-2.8	0.5
CC(C)[C@H]1CN(Cc2ccccc2F)CCN1C(=O)c1ccncc1	-10.4	-0.1	-2.7	0.2	.	.
CCN1CCN(CCCOc2ccc3ccccc3c2Br)CC1	-18.6	-0.2	61.4*	0.0	7.4	14.7
O=C(c1cnc(N2CCN(c3ncccn3)CC2)c2ccccc12)N1CCCC1	-8.1	0.1	4.1	-1.0	.	.
Cc1ccc(C(=O)Cn2cncn2)cc1	4.5	-0.1	1.9	1.9	.	.
Fc1ccccc1N1CCN(C2CCN(Cc3cccnc3)CC2)CC1	4.9	-0.1	82.1*	-0.8	9.1	7.2
N#Cc1c(-c2ccc3c(c2)OCO3)nc(N2CCCCC2)[nH]c1=O	2.4	0.5	79.8*	-0.7	78.1*	-7.5	AlphaScreen DR=>6.48
O=C(NCC(O)C(=O)N1CCOCC1)c1cc(Nc2ccc3[nH]ncc3c2)ccn1 (stereo not given)	4.2	-0.1	-0.2	-0.8	.	.
COc1ccc(C2NC(=O)NC3=C2C(=O)OC3)cc1 (stereo not given)	3.6	0.1	4.6	1.1	.	.
O=C(N=C1N=C2C=CC(Cl)=CN2Cc2ccccc21)c1ccco1	-43.4	-0.2	6.4	-7.0	.	.
Nc1ccc2c(c1)C(=O)N(c1ccc(Oc3ccc(N4C(=O)c5ccc(N)cc5C4=O)cc3)cc1)C2=O	5.3	0.0	2.2	0.9	.	.
COc1cc(C)ccc1OCCCCN1CCNCC1	2.2	0.0	62.6*	0.2	6.4	-0.3
c1ccc(CN2CCC(NCc3c[nH]c4ccccc34)CC2)cc1	-3.3	-0.1	61.9*	-1.4	11.6	16.7
O=C(COC(=O)CN1C(=O)C2C3C=CC(C3)C2C1=O)Nc1cc([N+](=O)[O-])ccc1Cl (stereo not given)	-6.6	0.0	11.5	0.3	.	.
CCc1ccc(CN2CCN(C3CCCCCC3)CC2)cc1	-13.0	-0.2	79.4*	-1.1	2.1	-2.5
O=C(Nc1ccc2oc(-c3cc(Br)ccc3Cl)nc2c1)c1cccc([N+](=O)[O-])c1	-5.4	-0.1	-8.9	0.0	.	.
O=C(Nc1nnc(SCC(=O)N2CCCC2)s1)c1ccc(Cl)cc1	-3.3	-0.1	-9.5	-0.7	.	.
SMILES	TEAD-YAP block	FBW7 activator	MITF primary	GPR151 ag	MITF inh conf	AS interf ctr	others
COc1ccc(CN2CCN(Cc3ccc(C)cc3)CC2)c(OC)c1	-15.3	-0.6	79.0*	-1.3	0.5	9.0
C=CCc1cc(OC)ccc1OCCNCCCOC	6.1	0.3	51.5*	-2.8	7.5	18.1
Cc1ncc(CO)c(/C=N/NC(=S)Nc2cccc(S(=O)(=O)N(C)C)c2)c1O	4.3	-0.1	68.4*	0.2	6.9	22.3
c1ccc(-c2cnc3c(Nc4ccc5[nH]ccc5c4)nccn23)cc1	0.1	-0.1	-4.6	-2.4	.	.
COc1ccccc1CN1CCC(N2CCCCC2)CC1	3.4	0.8	70.5*	-0.9	3.0	21.4
COCCCNCCCOc1ccc(C(C)(C)c2ccccc2)cc1	4.8	-0.1	76.2*	0.2	2.1	4.9
O=C(Nc1ccc(Cl)cc1Cl)N1CCN2C(=O)[C@@H]3CSCN3C(=O)[C@H]2C1	6.2	-0.4	69.5*	-0.8	66.0*	0.5	AlphaScreen DR=>6.48
Cc1ccc(Nc2cc(N(C)C)c3nonc3c2[N+](=O)[O-])cc1Cl	8.1	0.1	7.2	-1.2	.	.
COc1ccc(OC)c(CN2CCN(Cc3cccc(C)c3)CC2)c1	2.0	-0.2	70.0*	0.1	0.0	0.0
COCCNCCCCOc1ccc(OCc2ccccc2)cc1	-28.4	-0.2	65.9*	-1.1	11.4	14.6
COc1cc(OC)c(OC)cc1CN1CCN(CC2CC=CCC2)CC1 (stereo not given)	2.1	0.0	50.6*	0.5	-1.7	-0.3
COCCCNCCOc1ccc(OCc2ccccc2)cc1	-22.0	0.4	46.5	-2.4	.	.
Cc1cccc(C(=O)Nc2c3c(nn2-c2ccc(F)cc2)CSC3)c1	-2.7	0.0	53.1*	2.1	34.7*	-3.2	AlphaScreen DR=>5.53
CCOC(=O)C1(CCSC)NC(c2ccc(F)cc2)C2C(=O)N(C)C(=O)C21 (stereo not given)	-6.7	-0.1	-12.5	-0.1	.	.
COc1cccc(N2C(=O)NC(=O)/C(=C/c3cccc4ccccc34)C2=O)c1	0.1	-0.1	17.4	-1.1	.	.
COc1ccc(-c2[nH]ncc2CNC(C)CCn2cccn2)cc1F (stereo not given)	-10.8	0.0	10.1	0.4	.	.
C=CCc1cc(Cl)ccc1OCCCN1CCN(C)CC1	7.4	0.4	79.2*	0.7	4.0	10.0
Cc1ccc(N2CCN(C(=O)c3cc4cc(Br)ccc4oc3=O)CC2)cc1C	-1.3	-0.1	7.3	-0.6	.	.
CCOC(=O)C1=C(N)OC2=C(C(=O)CCC2)C1c1cccc([N+](=O)[O-])c1 (stereo not given)	-3.2	-0.1	1.2	2.0	.	.
CC1=NN(c2ccc(C(=O)O)c(N)c2)C(=O)C1	-8.6	-0.9	68.2*	2.3	54.3*	18.0	AlphaScreen DR=>6.48
CSc1nc(C)cc(Nc2ccc(C(N)=O)cc2)n1	-29.8	0.0	1.2	2.0	.	.
CCC(=O)Oc1ccc(Br)c(C2Oc3nc(SC)nnc3-c3ccccc3N2C(=O)CC)c1 (stereo not given)	2.1	0.1	-11.8	0.9	.	.
CC(C)N(C(=O)COc1ccc(C2(C)NC(=O)NC2=O)cc1)c1ccccc1 (stereo not given)	2.3	-0.1	-15.7	-0.3	.	.
COc1ccc(/C=N/Nc2nncc(-c3ccccc3)n2)cc1Br	-3.9	0.0	64.7*	-0.1	-11.3	-8.8
Cc1c(N=Nc2ccc([N+](=O)[O-])cc2S(=O)(=O)O)co[n+]1[O-]	1.6	-0.2	5.3	1.3	.	.
CCCSC1=C(C#N)C(c2cccc([N+](=O)[O-])c2)CC(=O)N1 (stereo not given)	8.6	0.0	13.1	-0.2	.	.
CCc1n[nH]c(=S)n1N=C1CCC(C)CC1 (stereo not given)	2.5	0.3	59.4*	0.5	-0.7	-2.1
CCc1ccc(C2C(C#N)=C(N)N(c3ccccc3Cl)C3=C2C(=O)CC(c2ccccc2)C3)s1 (stereo not given)	1.8	0.0	3.5	0.2	.	.
O=C(c1ccncc1)N1CCN(Cc2c[nH]c3ccccc23)CC1	-1.7	-0.1	56.3*	-1.7	-14.0	1.8
Cc1nc(S(=O)(=O)c2ccccc2)c(SCc2ccc([N+](=O)[O-])cc2)o1	9.1	0.0	61.9*	-0.9	-0.6	32.9*
